Test results reported in PubChem BioAssay (NCI).
This is part of a sample that, as a whole, favours compounds with a hit. Of some 79,000 tested, about 15% had one in any assay. Rule as the data show it: active = growth inhibition above about 70%; inactive = the rest.

Experiments:
[1] = NCI Yeast Anticancer Drug Screen. Data for the rad50 strain (AID 155);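 also: 0% = growth of vehicle-only cultures of the same strain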; conditions: S. cerevisiae rad50 strain growth inhibition; at 50.0 µM; stronger effect = higher value
Method in brief: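 Yeast carrying a defined DNA repair defect were exposed to test compounds, and growth was compared with vehicle-treated controls to give percent inhibition.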

[2] = NCI Yeast Anticancer Drug Screen. Data for the mec2-1 strain (AID 157); conditions: S. cerevisiae mec2-1 strain, at 50.0 µM, stronger effect = higher value
Method in brief: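 Each compound was tested on mec2-1 yeast, a strain altered in DNA damage repair or cell cycle control. Growth inhibition is reported relative to vehicle.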

[3] = NCI Yeast Anticancer Drug Screen. Data for the sgs1 mgt1 strain (AID 161);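 also: 0% = growth of cultures given vehicle only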; conditions: S. cerevisiae sgs1 mgt1 strain, at 50.0 µM, stronger effect = higher value
Method in brief: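 Test agents were incubated with a DNA-repair-mutant yeast strain. Growth was then read and compared against vehicle-treated controls.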

[4] = NCI Yeast Anticancer Drug Screen. Data for the cln2 rad14 strain (AID 165);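 also: 0% = growth equal to vehicle treated cultures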; conditions: S. cerevisiae cln2 rad14 strain, at 50.0 µM, stronger effect = higher value
Method in brief: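 Test compounds were added to cln2 rad14 yeast cultures; inhibition of growth was then determined by comparison with vehicle treatment.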

[5] = NCI Yeast Anticancer Drug Screen. Data for the bub3 strain (AID 167); conditions: S. cerevisiae bub3 mutant strain, at 50.0 µM, stronger effect = higher value
Method in brief: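 Compounds were applied to a genetically altered yeast strain carrying a cell-cycle control defect. Growth inhibition was scored against vehicle-treated controls.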

[6] = NCI Yeast Anticancer Drug Screen. Data for the mlh1 rad18 strain (AID 175); conditions: S. cerevisiae mlh1 rad18 strain growth inhibition; at 50.0 µM; stronger effect = higher value
Method in brief: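 Inhibition values reflect reduced growth of mutant yeast versus vehicle-treated controls following compound exposure; the mutations affect DNA damage repair.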

Measured: growth inhibition

CNc1ccccc1C(=O)N/N=C/C1CCCCC1
inactive: [1] 0.6% | [2] -2.65% | [3] 16.6% | [4] -6.85% | [5] 9.85% | [6] 8.35%

NC(=O)C(CC(=O)O)NC(=O)c1ccccc1 (stereo not drawn)
inactive: [1] 8.05% | [2] 1.15% | [3] 3.45% | [4] -35% | [5] -10.7% | [6] 10.1%

CC(=O)NCC(O)c1ccc([N+](=O)[O-])cc1 (stereo not drawn)
inactive: [1] -23.3% | [2] -31.1% | [3] 1.4% | [4] 7% | [5] -14.1% | [6] -23%

CCS(=O)O
inactive: [1] -21.2% | [2] 15.9% | [3] 1.3% | [4] -4.25% | [5] -6.8% | [6] -8.9%

COc1cc(C=Nc2ccc(Cl)cc2)ccc1O
inactive: [1] -35.9% | [2] -25.9% | [3] -19.1% | [4] -20.6% | [5] -24.9% | [6] -43.3%

COCc1cc(C(C)(C)C)cc(CNC2CCCCC2)c1O
inactive: [1] 16% | [2] 12.2% | [3] 27.1% | [4] 13.4% | [5] 12.5% | [6] 10.7%

CN(CN(C)N=Nc1ccc(Br)cc1)CN(C)N=Nc1ccc(Br)cc1
inactive: [1] -0.7% | [2] 19.6% | [3] 4.45% | [4] 23.2% | [5] 5.1% | [6] 15%

CC1(C)CCC2(CC1)CC[N+](C)(CCC[N+](C)(C)C)CC2
inactive: [1] -26.6% | [2] -8.4% | [3] -10.8% | [4] -11.8% | [5] 8.7% | [6] -11.2%

c1ccc(-c2n[nH]c(-c3[nH]nc(-c4ccccc4)c3-c3ccccc3)c2-c2ccccc2)cc1
inactive: [1] -12.2% | [2] 15.3% | [3] -12% | [4] 5.15% | [5] 7.35% | [6] 8.2%

CNC(=O)c1c(-c2ccc(F)cc2)noc1C
inactive: [1] -6.7% | [2] -10.5% | [3] 25.4% | [4] 9.05% | [5] 17.4% | [6] 10.1%

Cc1ccc(S(=O)(=O)NNC(=O)c2cccnc2)cc1
inactive: [1] -11.4% | [2] 18.7% | [3] 1.35% | [4] -27.8% | [5] -5.75% | [6] 4.8%

C/C(=N\O)c1ccc(OCc2cc(C(F)(F)F)cc(C(F)(F)F)c2)cc1
inactive: [1] -10.1% | [2] -26.2% | [3] -6.75% | [4] -1.5% | [5] -2.15% | [6] 7.5%

CCc1cccc(C)c1NC(=O)CC1C(=O)Nc2ccccc2S1=O (stereo not drawn)
inactive: [1] -6.1% | [2] -0.9% | [3] 13.2% | [4] -63.7% | [5] 9.85% | [6] 27.4%

COC1OC(COCc2ccccc2)C(OCc2ccccc2)C(OC)C1O (stereo not drawn)
inactive: [1] -37.6% | [2] -3% | [3] 5.6% | [4] -40.9% | [5] -2.3% | [6] -17.6%

CC(C)C(=O)OC1(Cc2cccc[n+]2C)CCCCC1
inactive: [1] 8.8% | [2] 9.6% | [3] 22.6% | [4] 27.4% | [5] 12.9% | [6] 1.45%

CCOc1ccccc1NC(=O)C1=C(C)NC(C)=C(C(=O)Nc2ccccc2OCC)C1c1ccc(NC(C)=O)cc1
inactive: [1] -30.1% | [2] -10.8% | [3] -15.4% | [4] -5.9% | [5] -22.2% | [6] 11.7%

Cc1cc(O)c(C(C)C)cc1CN1CCCCC1
inactive: [1] 0% | [2] -25.1% | [3] -14.2% | [4] 0.15% | [5] -2.85% | [6] -3.3%

Cc1ccc2cccc(OCC(=O)O)c2n1
inactive: [1] 5.7% | [2] 13.4% | [3] 6.1% | [4] 3.45% | [5] -8.45% | [6] 13.3%

CCCCCCCCCCCCCC(=O)OCC(=O)c1ccc(-c2ccccc2)cc1
inactive: [1] 23.1% | [2] 4.2% | [3] 32.5% | [4] 29.9% | [5] 11.4% | [6] 27.8%

Cn1c(=O)n2c(-c3ccccc3)c(-c3ccccc3)n2c1=O
inactive: [1] 6.85% | [2] -19.6% | [3] -23.8% | [4] 0.5% | [5] -25.9% | [6] -28.9%

CCC12C[N+]3([O-])CCc4c([nH]c5ccccc45)C(C(=O)OC)(c4cc5c(cc4OC)N(C)C4C(O)(C(=O)OC)C(OC(C)=O)C6(CC)C=CCN7CCC54C76)CC(C3)C1O2 (stereo not drawn)
inactive: [1] -8.15% | [2] -24.1% | [3] -14% | [4] -9.8% | [5] -2.2% | [6] -31.7%

COC1=C(O)C(=O)C(OC)=C(O)C1=O
inactive: [1] -19.5% | [2] -8.65% | [3] -13.5% | [4] -1.4% | [5] 9.75% | [6] -19.6%

Cc1ccccc1N=Nc1c(O)n(-c2ccccc2)c(=S)n(-c2ccccc2)c1=O
inactive: [1] 43.5% | [2] 0.9% | [3] 28.6% | [4] -18.9% | [5] 2.2% | [6] 14.4%

O=C(O)CCS.[Cu+2]
inactive: [1] -11.8% | [2] -25.3% | [3] -9.05% | [4] -10.7% | [5] -29.9% | [6] -14.8%

CC(=O)N1C(OC(C)C)CC(C)N1c1ccccc1 (stereo not drawn)
inactive: [1] -7.45% | [2] -15.8% | [3] -38.4% | [4] 3.35% | [5] -22.8% | [6] -38.3%

CC(C)(OC(=O)c1ccc([N+](=O)[O-])cc1)C1CC1
inactive: [1] -12.1% | [2] 1.55% | [3] -23.6% | [4] -28.9% | [5] -11.1% | [6] -24.4%

Brc1ccc(C2CC(c3cccc4ccccc34)=Nc3ccccc3S2)cc1 (stereo not drawn)
inactive: [1] -14.1% | [2] -2.45% | [3] -10.9% | [4] -29.2% | [5] 8.7% | [6] 18.1%

O=C(C[n+]1cccc2cccc(O)c21)c1ccc2ccccc2c1
inactive: [1] 6.6% | [2] 7.6% | [3] 18.8% | [4] 26.6% | [5] 1.15% | [6] 2.7%

O=C1OC(=O)C2C3CC(C4OC34)C12 (stereo not drawn)
inactive: [1] -12.2% | [2] 29.3% | [3] -3.55% | [4] -20.8% | [5] -9.9% | [6] 4.05%

CSC(=O)Oc1ccc([N+](=O)[O-])cc1
inactive: [1] 6.25% | [2] 1.55% | [3] -6.7% | [4] -38.3% | [5] 12.5% | [6] -2.9%

CC1C2=C(CCCC2=O)O/C1=N\O (stereo not drawn)
inactive: [1] 11.4% | [2] -6.85% | [3] -0.85% | [4] -24.9% | [5] 6.7% | [6] 12.2%

CCC(CC)C(O)(C(=O)O)C(CC)CC
inactive: [1] 14.1% | [2] 13.7% | [3] 3.95% | [4] 3.3% | [5] 8.5% | [6] 32.8%

CCCN(CCC)CC(O)CN(CCC)CCC
inactive: [1] -0.4% | [2] -24.1% | [3] -21.6% | [4] -36% | [5] 5.55% | [6] -0.3%

Cc1cc(O)c(C(C)C)cc1S(=O)(=O)O
inactive: [1] 0.7% | [2] 0.2% | [3] 3.75% | [4] -1.5% | [5] 3.25% | [6] 5.15%

COc1ccc(/C=C/C(=N\NC(=O)c2ccccc2)c2sc(Nc3ccc([N+](=O)[O-])cc3)nc2C)cc1OC
inactive: [1] -13.3% | [2] 2.5% | [3] 11.1% | [4] 22.8% | [5] 30.8% | [6] -9.85%

Cc1nc2c(c(-c3ccccc3)n1)Cc1ccccc1O2
inactive: [1] -4.05% | [2] -12.4% | [3] 7.55% | [4] -10.5% | [5] 25.8% | [6] 0%

O=C1c2cccc3c([N+](=O)[O-])ccc(c23)C(=O)N1CCc1ccccn1
inactive: [1] 24.9% | [2] 19.2% | [3] 45.5% | [4] 1.95% | [5] 17.9% | [6] 26.6%

O=C1c2ccccc2C(C2c3ccccc3C(=O)c3cc(Br)ccc32)c2ccc(Br)cc21 (stereo not drawn)
inactive: [1] 4.25% | [2] -35.1% | [3] -9.5% | [4] -48.9% | [5] -14.1% | [6] -18.2%
